# From the supplement of paper PMC4894684
# Where “and” joins values, the source holds several entries; their conditions need not be identical. Identical values can stand only once. Counter-ions that a name gives are not always drawn. ± gives the standard deviation of the averaged measurements. In all, about 1,000 compounds went through this assay and about 15 (2%) showed an effect of 50% or more. The list comes from a sample in which strong results are over-represented; it also holds similar structures and randomly drawn compounds.
# System: HFF
# Assay: uninfected host cell viability relative to vehicle control; higher = less host cell toxicity
# Conditions: 5 µM; 72 h; oxygen 21 %
row,Compound,uninfected host cell viability
1,c1nc(CC2CCNCC2)c[nH]1 [Immepip dihydrobromide],81.5 ± 3.3%
2,NC(=O)c1ccc(-c2nc(-c3ccccn3)c(-c3ccc4c(c3)OCO4)[nH]2)cc1,92.28 ± 0.26%
3,C[S+]([O-])c1ccc(-c2nc(-c3ccc(F)cc3)c(-c3ccncc3)[nH]2)cc1 (stereo unspecified),89.4% and 88.6%
4,COc1ccccc1C1(O)CCN(CCCn2c3ccccc3c3ccccc32)CC1 [NNC 05-2090 hydrochloride],81.9 ± 1.6%
5,COc1ccc2cccc(N3CCN(CCNC(=O)c4ccc(F)cc4)CC3)c2c1,82.7 ± 4%
6,C[C@H](NC[C@H](O)CP(=O)(O)Cc1ccccc1)c1ccc(Cl)c(Cl)c1,87.23 ± 0.39%
7,CC(=Cc1ccc(C(=O)O)cc1)c1ccc2c(c1)C(C)(C)CCC2(C)C,80.4 ± 2.1%
8,CC(C)c1ccc(C(=O)c2cccs2)c(SCCCCCCCCN(C)C)n1,74.54 ± 0.56%
9,N[C@H](C(=O)O)c1ccc(O)c(C(=O)O)c1 [(S)-3-Carboxy-4-hydroxyphenylglycine],83.1 ± 0.11%
10,CC(=O)OCCNC(=O)c1cccnc1 [N-[2-(Acetoxy)ethyl]-3-pyridinecarboxamide],82.8 ± 3.4%
11,CC(Cc1ccccc1)(NC(=O)CN)c1ccccc1 (stereo unspecified) [Remacemide hydrochloride],85.5 ± 1.2%
12,O=C(Nc1ccccc1)N[C@@H]1C[C@@H](C(=O)O)Nc2cc(Cl)cc(Cl)c21,87.6 ± 1.1%
13,CCS(=O)(=O)N(C)[C@H]1c2cc(C#N)ccc2OC(C)(C)[C@@H]1O (racemic) [Chromanol 293B],91.3 ± 6.7%
14,O=c1[nH]ccc2c(S(=O)(=O)N3CCCNCC3)cccc12 [HA 1100 hydrochloride],90 ± 3.1%
15,CCN(CC)CCCC(C)Nc1nc(C)cc(Nc2ccc3nc(C)cc(N)c3c2)n1 (stereo unspecified),80.4 ± 1.2%
16,COc1ccc(NS(=O)(=O)c2ccc(I)cc2)cc1N1CCN(C)CC1,81.6 ± 2.9%
17,COc1ccc(OC)c2c(=S)c3ccccc3[nH]c12,76.9 ± 3.1%
18,COc1ccc(NC(=O)c2ccc(-c3ccc(-c4noc(C)n4)cc3C)cc2)cc1OCCN(C)C,36.9 ± 27%
19,Nc1nc(-c2ccc(Cl)c(Cl)c2)c(-c2ccncc2)s1 [CGH 2466 dihydrochloride],87.4 ± 1.5%
20,CC(C1=C(CCN(C)C)Cc2ccccc21)c1ccccn1 (stereo in doubt) [(S)-(+)-Dimethindene maleate],94.3 ± 0.97%
21,CC1(CN2CCC(n3c(=O)[nH]c4ccccc43)CC2)OCc2ccccc2-n2cccc21 (stereo unspecified),94.4 ± 2%
22,C[C@H](NC[C@H](O)CP(=O)(O)CC1CCCCC1)c1ccc(Cl)c(Cl)c1,84.83 ± 0.31%
23,CC(C)c1onc(-c2c(Cl)cccc2Cl)c1COc1ccc(/C=C/c2cccc(C(=O)O)c2)c(Cl)c1,96.2 ± 2.9%

row,Compound,uninfected host cell viability
1,COc1cc(C[C@H]2C(=O)OC[C@@H]2Cc2ccc(OC)c(OC)c2)ccc1O [Arctigenin],90 ± 1.6%
2,N#Cc1ccccc1OCC(O)CNCCNC(=O)Nc1ccccc1 (stereo unspecified),86.9 ± 1.3%
3,O=C(O)c1ccc(C=C2SC(=S)N(c3cccc(C(F)(F)F)c3)C2=O)cc1,87.8 ± 0.91%
4,N=C(CC(O)COc1ccccc1-c1ccccc1)N1CCCCC1 (stereo unspecified),89.4 ± 2.9%
5,COc1ccc(NC(=O)c2ccc(-c3ccc(-c4noc(C)n4)cc3C)cc2)cc1N1CCN(C)CC1,70.2 ± 7.3%
6,CCCCNC(=O)[C@@H]1Cc2ccccc2N1C(=O)[C@@H](N)CC [Butabindide oxalate],88.3 ± 5.3%
7,CC[C@]1(O)C[C@H]2CN(CCc3c([nH]c4ccccc34)[C@@](C(=O)OC)(c3cc4c(cc3OC)N(C=O)[C@H]3[C@@](O)(C(=O)OC)[C@H](OC(C)=O)[C@]5(CC)C=CCN6CC[C@]43[C@@H]65)C2)C1 [Vincristine sulfate],68 ± 2.9%
8,N[C@@H](Cn1ccc(=O)n(Cc2ccccc2C(=O)O)c1=O)C(=O)O,84.8% and 85.7%
9,CC(C)Oc1cccc(-n2c(CCc3c[nH]c4ccc(Br)cc34)nc3ccccc3c2=O)c1,92.8 ± 5.5%
10,CNC(=O)[C@@H](Cc1ccccc1)N(C)C(=O)[C@@H](Cc1ccc2ccccc2c1)N(C)C(=O)/C=C/CC(C)(C)N [Tabimorelin],79.1 ± 1.2%
11,O=C(O)c1ccc(-c2c[nH]c3ncc(-c4ccccc4)cc23)cc1C1CCCC1,109 ± 2.2%
12,CC(C)[C@H](NS(=O)(=O)c1ccc(-c2ccc(Br)cc2)cc1)C(=O)O,87.2 ± 2.2%
13,CCOCC(O)COc1ccc(NC(=O)CC[S+](C)C)cc1 (stereo not drawn) [Suplatast tosylate],97.7 ± 1.6%
14,Nc1ccc(-c2cccc3c(=O)cc(N4CCOCC4)oc23)cc1,77 ± 0.83%
15,CN(C)CCCSC(=N)N [Dimaprit dihydrochloride],95.8 ± 1.1%
16,OC(c1ccccc1)C1CCN(CCc2ccccc2)CC1 (stereo unspecified),101 ± 7.3%
17,N[C@@H](CC(=O)Nc1ccc(Oc2cc(F)c(F)cc2Br)cc1)C(=O)O,95 ± 0.96%
18,CNC(=O)[C@H]1O[C@@H](n2cnc3c(NCc4cccc(I)c4)ncnc32)[C@H](O)[C@@H]1O,80.94 ± 0.44%
19,O=C1c2ccccc2C(Cc2ccnc(F)c2)(Cc2ccnc(F)c2)c2ccccc21,90.8 ± 1.9%
20,NC(C(=O)O)c1ccc(C(=O)O)c(C(=O)O)c1 (stereo unspecified),83.7 ± 3.5%
21,COc1cc2c(Nc3ccc(NC(=O)c4ccccc4)cc3)ncnc2cc1OCCCN1CCOCC1,64.74 ± 0.56%
22,Cc1cc(C)c(S(=O)(=O)Nc2cccc(C(F)(F)F)c2)c(C)c1,82.4 ± 6.6%
23,OC(CCCN1CCN(c2ncc(F)cn2)CC1)c1ccc(F)cc1 (stereo unspecified),110 ± 17%

row,Compound,uninfected host cell viability
1,NC(=O)N1c2ccccc2CC(O)c2ccccc21 (stereo unspecified) [Licarbazepine],86.1 ± 1.1%
2,CC(=O)N(OCc1ccccc1)[C@H]1c2cc(C#N)ccc2OC(C)(C)[C@H]1O,98.6 ± 2.8%
3,O=C(O)c1c(Sc2ccccc2)c2cc(Cl)ccc2n1Cc1ccc(Cl)cc1,93.9 ± 8.2%
4,CN(C)CCCn1cc(C2=C(c3c[nH]c4ccccc34)C(=O)NC2=O)c2ccccc21,62.3 ± 1.5%
5,CN1CCC(Nc2ncc3ncnc(Nc4ccc(F)c(Cl)c4)c3n2)CC1 [BIBX 1382 dihydrochloride],80.7 ± 2.1%
6,Cc1cc2nc3c(=O)[nH]c(=O)nc-3n(C)c2cc1C=O,94 ± 2%
7,O=C1c2ccccc2S(=O)(=O)N1CCCCN1CCN(c2ncccn2)CC1 [Ipsapirone],87.04 ± 0.35%
8,CCc1cc2c(c(CC)n1)CCC(=O)N2Cc1ccc(-c2ccccc2-c2nn[nH]n2)cc1 [ZD 7155 hydrochloride],94.11 ± 0.49%
9,Cc1c(C(=O)N(C)C2CCCCC2)sc2nc3ccc(N)cc3n12,83.6 ± 2.2%
10,O=c1ncccn1[C@@H]1O[C@H](CO)[C@@H](O)[C@H]1O [Zebularine],90.802 ± 0.032%
11,Nc1c(Br)cc(Br)cc1CN[C@H]1CC[C@H](O)CC1 [Ambroxol hydrochloride],83.8 ± 1.4%
12,CCN(CC)c1ccc(/C=N/NC(=O)c2ccc(O)cc2)cc1,86.7 ± 5.1%
13,CC(Oc1ccc(O)cc1)(P(=O)(O)O)P(=O)(O)O,95.3 ± 1.8%
14,O=C(c1ccc(F)cc1)C1CCN(CCn2c(=S)[nH]c3ccccc3c2=O)CC1 [Altanserin hydrochloride],83.2 ± 2.8%
15,CCCCN1CCC(CCC(=O)c2cc(Cl)c(N)cc2OC)CC1,85.2 ± 6.5%
16,COC(=O)C[C@](O)(CCCC(C)(C)O)C(=O)O[C@@H]1C(OC)=C[C@]23CCCN2CCc2cc4c(cc2[C@H]13)OCO4 [Homoharringtonine],28.6 ± 2.8%
17,COC(=O)c1sccc1S(=O)(=O)Nc1ccc(Nc2ccccc2)cc1OC,77.8 ± 0.79%
18,CN(CCOc1ccc(-c2ccc3c(c2)OCO3)cc1C(C)(C)C)CC(=O)O,89.62 ± 0.17%
19,CC[C@H](CO)Nc1nc(Nc2cccc(-c3ccccn3)c2)c2ncn(C(C)C)c2n1 [(R)-DRF053 dihydrochloride],84.1 ± 1.9%
20,CCCCc1nn(-c2ccccc2C(F)(F)F)c(=O)n1Cc1ccc(-c2ccccc2S(=O)(=O)NC(=O)c2sccc2C)cc1,84.8 ± 3.6%
21,CCS(=O)(=O)N1CCC[C@@H]2CN3CCc4cc(OC)ccc4[C@@H]3C[C@@H]21,85.4 ± 2.9%
22,CN1c2cc3c(cc2N=C(c2ccc(C(=O)O)cc2)c2ccccc21)C(C)(C)CCC3(C)C,100 ± 8.6%
23,CC#CCOC(=O)C1=CCCN(C)C1 [Arecaidine but-2-ynyl ester tosylate],88 ± 1.3%

row,Compound,uninfected host cell viability
1,CC(C)c1ccccc1S(=O)(=O)c1cc(N)c2ncccc2c1[N+](=O)[O-],73.2 ± 0.84%
2,CCOc1cc(CC(=O)N[C@@H](CC(C)C)c2ccccc2N2CCCCC2)ccc1C(=O)O [Repaglinide],93.7 ± 2.1%
3,COCCNC(=O)COc1ccc(OCCNC[C@H](O)COc2ccccc2)cc1 [ZD 7114 hydrochloride],83.8 ± 2.3%
4,CCCCCCCCCCCCCCCC(=O)O[C@H](CC(=O)O)C[N+](C)(C)C (racemic) [(±)-Palmitoylcarnitine chloride],89.8 ± 4.6%
5,CN(N=O)C(=O)N[C@@H](C=O)[C@@H](O)[C@H](O)[C@H](O)CO [Streptozocin],86.9 ± 5.4%
6,CCc1ccc(OCc2ccccc2C(=O)Nc2ccc3nc(C)cc(N)c3c2)cc1,15 ± 0.61%
7,CCN(CC)CCCCC1CCN(CC(=O)N2c3ccccc3C(=O)Nc3cccnc32)CC1,89.2 ± 4.3%
8,CC[N+](C)(CC)CC(=O)Nc1c(C)cccc1C [N-Methyllidocaine iodide],87.9 ± 3.1%
9,N[C@@H](Cc1cc(CP(=O)(O)O)cc(-c2ccccc2Cl)c1)C(=O)O,88.9 ± 6%
10,N[C@@H](CSS(=O)(=O)O)C(=O)O [S-Sulfo-L-cysteine sodium salt],99.5 ± 1.1%
11,CCOC(=O)c1ccc(OC(=O)CCCCCNC(=N)N)cc1 [Gabexate mesylate],89.8 ± 11%
12,CC(C)[C@H]1c2ccc(F)cc2CC[C@@]1(CCN(C)CCCc1nc2ccccc2[nH]1)OC(=O)C1CC1 [NNC 55-0396 dihydrochloride],15.68 ± 0.031%
13,O=C1NC(=O)c2cc(Nc3ccc(F)cc3)c(Nc3ccc(F)cc3)cc21,86.353 ± 0.013%
14,c1ccc(N2CCN(CCCOc3ccc4c(c3)OCO4)CC2)cc1 [BP 554 maleate],90.9 ± 6.9%
15,O=C(/C=C/c1ccccc1)NC(NC(=S)Nc1cccc2cccnc12)C(Cl)(Cl)Cl (stereo not drawn) [Salubrinal],84.55 ± 0.26%
16,Cc1[nH]c(/C=C2\C(=O)Nc3ccc(S(=O)(=O)Cc4c(Cl)cccc4Cl)cc32)c(C)c1C(=O)N1CCC[C@@H]1CN1CCCC1,89.5 ± 2.3%
17,Cn1cnnc1Sc1c([N+](=O)[O-])ncn1C,89.361 ± 0.008%
18,NC(=O)N/N=C/c1ccc(Oc2ccc(F)cc2)cc1,87.6 ± 3.6%
19,CCCCC/N=c1\ccn(Cc2ccccc2)c2ccccc12,83.1 ± 2.5%
20,COc1cc(Br)c(S(=O)(=O)Nc2ccc(Cl)c(O[C@@H]3CCN(C)C3)c2)cc1OC,96.9 ± 3%
21,COc1ccc(NC(=O)c2cc(OCCCN(C)C)nn2Cc2ccccc2)cc1 [CFM 1571 hydrochloride],81.7 ± 2%
22,COc1cc(CNC(=O)CCCC/C=C/C(C)C)ccc1O [(E)-Capsaicin],88.13 ± 0.59%
